Shown are actives, neighbours in structure and some others; about 19% of the full set was active somewhere.
IL-1B inflam inh: blocks inflammasome-driven IL-1 beta release; AID 743279; 360,000 compounds, 4.7% hits; THP-1 LPS/ATP IL-1B secretion, AlphaLISA, 16 h; active compounds read low; activity change, % at 57.5 µM; in the data active means activity change below about -50%; inconclusive means mostly about -30% to -49%
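Secreted IL-1B measured by AlphaLISA bead assay after 16 h compound exposure of THP-1 cells; compounds (final up to 57.5 uM) added 1 h before LPS (250 ng/mL) and ATP (1.25 mM) stimulation; lower signal means less secretion.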
Giardia kill: kills Giardia lamblia; 340,000 compounds, 0.15% hits; Giardia lamblia trophozoite viability; activity change, % at 7.66 µM, hits read low; in the data active means activity change below about -80%; inconclusive means between about -30% and that limit;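 further: parasites exposed to compound for two days anaerobically before the ATP read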
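Killing of trophozoites was scored by loss of ATP luminescence after a 48 hrs anaerobic exposure to compounds at 37 deg C, using 100 cells per well.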
ELG1 DNA repair: blocks ELG1-dependent DNA repair in HEK293T cells; HEK293T ELG1-luciferase reporter, luminescence, 16 h; DNA damage induced by 5-fluorouridine; Potency, µM (doses to about 46.1 µM), actives largely listed as inhibitors; 330,000 compounds, 2.3% hits; AID 504467; further: nearly all actives have a fitted effect of over 55% in size
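Quantitative HTS, concentration-response format. 2,000 cells/well co-treated with 5-fluorouridine and compound, 16 hr in 5% CO2 at 37 °C; ONE-Glo luminescence read after 30 min.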
TDP1 inh: inhibitors of human tyrosyl-DNA phosphodiesterase TDP1 | Q9NUW8 | Potency, µM (series often up to 130 µM), usual class: inhibitors | recombinant TDP1, AlphaScreen DNA substrate cleavage | AID 485290 | 350,000 compounds, 0.28% hits; further: nearly all actives have a fitted effect of over 40% in size
Target sequence (Q9NUW8 whole entry, looked up): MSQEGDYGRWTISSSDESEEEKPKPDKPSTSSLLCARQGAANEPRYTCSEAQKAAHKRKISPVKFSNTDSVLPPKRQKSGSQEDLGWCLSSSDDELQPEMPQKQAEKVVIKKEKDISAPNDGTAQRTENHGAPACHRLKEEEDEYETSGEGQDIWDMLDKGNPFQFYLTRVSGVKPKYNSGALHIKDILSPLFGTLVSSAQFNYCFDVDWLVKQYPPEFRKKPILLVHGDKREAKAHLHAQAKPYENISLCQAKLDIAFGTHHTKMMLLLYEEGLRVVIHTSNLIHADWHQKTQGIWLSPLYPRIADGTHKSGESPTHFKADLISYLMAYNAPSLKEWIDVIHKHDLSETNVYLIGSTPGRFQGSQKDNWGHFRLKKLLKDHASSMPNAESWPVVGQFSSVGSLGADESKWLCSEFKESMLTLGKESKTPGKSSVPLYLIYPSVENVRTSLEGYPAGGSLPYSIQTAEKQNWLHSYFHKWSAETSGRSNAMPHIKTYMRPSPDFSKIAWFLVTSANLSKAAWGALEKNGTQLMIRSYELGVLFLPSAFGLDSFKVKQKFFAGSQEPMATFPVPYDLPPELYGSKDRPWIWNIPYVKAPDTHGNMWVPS
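Recombinant E. coli-expressed Tdp1 (1 nM) preincubated with compound 15 min at RT, then 5'-biotin/3'-phosphotyrosine-FITC DNA substrate (15 nM) added for 5 min. AlphaScreen beads (10 ug/ml) added, 10 min RT; tyrosine-FITC cleavage read as signal loss.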
TDP1 cell noCPT: qHTS for Inhibitors of human tyrosyl-DNA phosphodiesterase 1 (TDP1): qHTS in cells in absence of CPT | DT40 Tdp1-/- hTDP1 cells, no CPT, ATP luminescence, 48 h | Potency, µM (highest dose often 46.2 µM), usual class: inhibitors | 420,000 compounds, 15% hits; further: nearly all actives have a fitted effect of over 55% in size
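No-CPT arm: Tdp1-/-;hTDP1 DT40 cells (400/well) plus compounds, incubated ≥48 hr at 37 °C. Readout CellTiter-Glo luminescence.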
TDP1 cell CPT: growth inhibition of DT40 Tdp1-/-;hTDP1 cells with camptothecin (screen for TDP1 inhibitors). 420,000 compounds, 12% hits. Potency, µM (series often up to 46.2 µM), usual class: inhibitors. chicken DT40 Tdp1-/-;hTDP1 cells + 20 nM CPT, ATP luminescence, 48 h; further: nearly all actives have a fitted effect of over 55% in size
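Chicken DT40 Tdp1-/- cells stably complemented with human TDP1 were seeded at 400 cells/well in medium containing 20 nM camptothecin, exposed to pin-transferred compounds, and grown at 37 °C for at least 48 hr. Viability was read as ATP luminescence.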
Numbers stand for hits; n = inactive; u = inconclusive; x = no result given; [ ] = dose if it differs, or a comment. Unless noted, the call rests on the fitted dose curve; in most records, active means well fitted curve in the direction sought with a large enough effect; inconclusive means small, poorly fitted or top-dose-only effect, or another doubt; inactive means no such curve, though single readings can be large; an effect the other way counts as inactive or inconclusive.

SMILES | IL-1B inflam inh | Giardia kill | ELG1 DNA repair | TDP1 inh | TDP1 cell noCPT | TDP1 cell CPT
CC(C)=CCC/C(C)=C/CO/N=C1/C[C@@H](O)[C@@H](O)[C@@H]2[C@@H]3C(=O)N(Cc4ccc5c(c4)OCO5)C(=O)[C@H]3CC[C@@H]12 | x | x | x | n[21 µM] | x | x
COc1ccc(N2CCN(CC(=O)Nc3cccc(S(=O)(=O)N4CCOCC4)c3)CC2)cc1 | n | n | n | n | 9.2µM | u
CC1(C(=O)NS(=O)(=O)c2ccc(Br)cc2)CCN1C(=O)Cc1cccs1 (centres undefined) | n | x | x | x | n | n
CC(C)(C)c1ccc(OCCCNCc2ccccc2)cc1 | -102 | n | n | n | u | u
Cc1ccc(C(=O)NCC(=O)OCc2c(F)cccc2Cl)s1 | n | n | n | n | n | n
CN1CCCC2(CCCN(Cc3nc(Cc4cccc(C(F)(F)F)c4)no3)C2)C1 (centres undefined) | -75 | n | n | n | u | n
O=C(NCCc1ccccc1)c1c(F)c(F)c(F)c(F)c1F | u | n | u | n | n | n
O=C(O)CCCCNCc1ccccc1 | n | n | n | n | n | n
Cc1ccc(-c2c(CN3CCN(c4cccc(C)c4)C(C)C3)csc2C)cc1 (centres undefined) | x | x | x | n | 16µM | u
COC(=O)[C@H](Cc1ccccc1)NC(=O)NCc1cccs1 | n | n | n | n | n | n
Cc1nc2c(c(C)nn2-c2ccccc2)c(C)c1CCC(=O)Nc1ccccc1 | x | x | x | n | n | n
COc1ccccc1NC(=O)Cn1c(=O)n(Cc2ccco2)c(=O)c2cccnc21 | x | x | x | n | u | u
CC(c1ccccc1F)n1cc(C(=O)NCCc2ccco2)nn1 (centres undefined) | u | n | n | n | 18µM | u
c1cncc(-c2nc(N3CCOCC3)c3ccccc3n2)c1 | u | n | n | n | 35µM | u
CC(C)C[C@H](NC(=O)C1OC1C(=O)O)C(=O)NCCCCN=C(N)N (some centres undefined) | x | x | x | n | x | x
O=C(NCc1ccco1)c1cc(-c2cccc(Cl)c2)on1 | n | n | u | n | n | n
Cc1cccc(-n2c(C)nc3cc(C(=O)NCCC4=CCCCC4)ccc32)c1 | x | x | x | n | u | 15µM
C=CCn1c(SCC(=O)Nc2ccc(C(=O)O)cc2)nc2scc(-c3ccccc3)c2c1=O | n | n | n | n | n | n
CC[C@@H]1C(c2ccc(F)cc2)=NN(c2ccc(Br)cc2)[C@H]1C(=O)N1CCOC1=O | -74 | n | n | n | u | u
CCOc1ccc(/C=N/NC(=O)c2ccccc2C)cc1CN1CC2CC(C1)c1cccc(=O)n1C2 (centres undefined) | n | n | n | n | 23.1µM | u
O=C(NCCc1nnc2n1CCN(Cc1cc3ccccc3o1)CC2)c1ccoc1 | x | x | x | x | n | n
Cc1cccc(S(=O)(=O)c2cn(C)c3cc(N4CCN(c5ccc(F)cc5)CC4)c(F)cc3c2=O)c1 | x | x | x | n | n | n
O=C(NCc1ccccc1)C1CCCN1S(=O)(=O)c1ccc(Cl)cc1 (centres undefined) | n | n | n | x | n | u
CN(C)c1ccc(NC(=O)Cc2ccccc2)c2ccccc12 | n | n | u | x | u | n
CCN1C(=O)/C(=C\c2ccncc2)SC1=S | n | n | n | n | n | n
SMILES | IL-1B inflam inh | Giardia kill | ELG1 DNA repair | TDP1 inh | TDP1 cell noCPT | TDP1 cell CPT
O=c1oc(CCCO)cc2ccc(C#CC3(O)CCCCC3)cc12 | n | n | u | n | 18µM | u
COc1ccc(-c2cc3ccc(O)cc3oc2=O)cc1OC | n | n | u | 79.4µM | n | n
COc1ccc(Cl)cc1NC(=O)CSc1c2c(nc3ccccc13)CCC2 | x | x | x | n | 16µM | 21µM
CC1CCc2nc(NC(=O)CSc3nc4ccccc4o3)sc2C1 (centres undefined) | n | n | u | n | 18µM | u
Cc1noc(C)c1S(=O)(=O)NC(=O)C1(C)CCN1C(=O)c1ccccc1CCc1ccccc1 (centres undefined) | n | x | x | x | u | u
Cc1ccsc1/C=N/NC(=O)c1nnn(-c2nonc2N)c1-c1ccccc1 | -91.9 | n | u | x | n | n
Cc1cc(C(=O)CCl)c(C)n1CCc1ccccc1 | -100 | n | n | n | 4.6µM | 3.3µM
CC(CCc1ccccc1)NC(=O)C(=O)NCCc1ccccc1 (centres undefined) | n | n | n | n | n | n
COC(=O)CCC(=O)N(CCN(Cc1ccccc1)C(=O)CCC(=O)OC)Cc1ccccc1 | n | n | x | x | n | u
Cc1ccc(N2CCN(C(=O)c3cnc(N4CCCCC4)c4ccccc34)CC2)c(C)c1 | x | x | x | n | u | u
CCOC(=O)N1CCN(c2c(NCc3ccc(F)cc3)c(=O)c2=O)CC1 | n | n | u | n | 3.3µM | 4.1µM
CCc1nc2c(OCc3ccccc3C)cccn2c1N(C)C(=O)c1ccc(C)cc1 | n | x | x | x | 16.4µM | 18.4µM
O=S(=O)(NCc1ccncc1)c1ccccc1 | n | n | u | n | 8.2µM | 23µM
COC(=O)C1=C[C@@H](C(=O)OC)C2C3=C(C(=O)[C@@]2(C)NC(=O)c2ccccc2)[C@H](c2ccccc2)n2c(=O)n(-c4ccccc4)c(=O)n2[C@@H]3C1 (some centres undefined) | x | n | x | n | x | x
COc1ccc(C(CNC(=O)c2cc(S(=O)(=O)N3CCN(c4ccccc4)CC3)ccc2Cl)N(C)C)cc1 (centres undefined) | u | n | u | n | 18µM | 21µM
CCc1nn2c(=O)cc(COC(=O)c3ccc(NC(=O)CCc4ccccc4)cc3)nc2s1 | x | x | x | n | 9.2µM | 23.1µM
Cc1cc(NC(=O)c2cc3n(n2)C(C(F)(F)F)CC(c2ccc(Cl)c(Cl)c2)N3)no1 (centres undefined) | n | n | n | n | 20.6µM | u
CCOc1ccc(N2CC(O)(c3cccs3)[N+]3=C2CCCC3)cc1 (centres undefined) | n | n | n | n | u | u
COc1ccc(-c2cc(C(=O)NCCN3CCOCC3)c3ccccc3n2)cc1OC | n | n | n | n | u | n
